Assay results from PubChem BioAssay AID729 (The Scripps Research Institute Molecular Screening Center, 2007).
In all, about 97,000 compounds went through this assay and about 450 (0.46%) were called active. What follows is part of a selection rich in actives, with near analogues and random picks from the rest. Unmarked numbers belong to inactive results. No stated cut-off is given here; in the data, active means activation above about 16%; inactive means the rest.

Target: Sphingosine 1-phosphate receptor 2 (Homo sapiens) (UniProt O95136)
Sequence (O95136 whole entry, looked up): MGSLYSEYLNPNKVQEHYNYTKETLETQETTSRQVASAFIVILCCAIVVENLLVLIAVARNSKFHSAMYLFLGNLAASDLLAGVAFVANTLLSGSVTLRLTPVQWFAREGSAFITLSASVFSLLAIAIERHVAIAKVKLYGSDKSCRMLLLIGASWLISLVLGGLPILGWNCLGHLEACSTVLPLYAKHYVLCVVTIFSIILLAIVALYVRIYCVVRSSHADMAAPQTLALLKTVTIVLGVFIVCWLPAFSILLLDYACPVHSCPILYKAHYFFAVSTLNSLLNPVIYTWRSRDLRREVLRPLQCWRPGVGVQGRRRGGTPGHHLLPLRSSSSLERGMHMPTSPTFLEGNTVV
Experiment: activation of human S1P2 receptor – cell-based, primary screen (AID 729);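 further: 0% = vehicle low control and 100% = maximal reference agonist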
Conditions: S1P2-expressing cell line, agonist reporter read-out; at 4.5 µM; hits give high values

Compound	activation
CN(C)c1ccnc2sc3c(=O)n(-c4ccc(Cl)cc4)cnc3c12	-3.21%
COc1cc(C(O)c2nc3ccccc3n2C)cc(OC)c1OC (stereo not drawn)	-6.52%
O=C1CCCC(O)=C1C=NCCc1ccccc1	84.1% (active)
O=C(Nc1ccc(Br)c2cccnc12)c1ccc(Cn2cc([N+](=O)[O-])cn2)o1	-1.75%
CCCC1(C(=O)OCC)NC(c2ccc(N(C)C)cc2)C2C(=O)N(c3ccc4c(c3)OCCO4)C(=O)C21 (stereo not drawn)	-0.77%
Cc1ccc(-c2csc(SCC(=O)Nc3cc(C)on3)n2)cc1	-3.51%
Cc1c(NC(=O)c2cc(-c3ccc(Cl)s3)nc3ccccc23)c(=O)n(-c2ccccc2)n1C	-14.2%
CN(C)c1ccc(/C=C2\NC(=S)N(Cc3ccccc3)C2=O)cc1	-4.43%
COc1ccccc1Nc1ncnc2c1oc1ccccc12	-9.1%
Cc1nc2ccccc2cc1O	-0.52%
O=C(Nc1ccn(Cc2ccccc2F)n1)c1ccc(COc2ccc(Cl)cc2Cl)o1	-5.78%
O=C(NC1CCCCC1)c1cc([N+](=O)[O-])ccc1N1CCOCC1	-3.96%
Oc1ccccc1CNc1ncc(Br)cc1Br	-9.29%
Cn1c(=O)n(C)c2cc(/C=N/NC(=O)c3cccc(Br)c3)ccc21	-7.52%
Nc1c(-c2ccc(F)cc2)cnn1C1CCS(=O)(=O)C1 (stereo not drawn)	-4.76%
CC(C)C(=O)Nc1nnc(Sc2ccc(N(C)C)cc2)s1	-5.86%
CCOc1cc(C2C(C(=O)OC)=CN(C3CCCC3)C=C2C(=O)OC)cc(Br)c1O	7.13%

Compound	activation
Cc1ccccc1CSCCNC(=O)c1ccc(Cl)c(S(=O)(=O)N2CCOCC2)c1	-6.39%
CCCNC(=O)c1c(N)n(-c2ccc(S(N)(=O)=O)cc2)c2nc3ccccc3nc12	25.6% (active)
Cc1cc(C(=O)OCC(=O)Nc2ccc(F)c(F)c2)c(C)o1	-1.12%
CCCCSc1[nH]c(=O)c(C(=O)OCC)cc1C#N	-3.23%
Nc1nnc(SCCN2C(=O)c3ccccc3S2(=O)=O)s1	17.5% (active)
CC(C)c1nc(N2CCOCC2)c(C#N)c2c1COC(C)(C)C2	-3.4%
CCOc1nc(NCCN2CCOCC2)nc(Nc2ccc(C)cc2)n1	-6.53%
Cc1ccc(S(=O)(=O)/N=C(/Nc2ccccn2)c2ccc(Cl)cc2)cc1	-4.9%
COc1ccc(CCNC(=O)CN(c2ccccc2)S(C)(=O)=O)cc1OC	-5.51%
COc1ccc(NC(=O)COC(=O)Cn2c(C)nc3ccccc32)cc1OC	-6.15%
CCc1c(O)cc2n(c1=O)-c1ccccc1C2(C)C	-1.15%
Cc1cc(C)c2nc(NC(=O)c3ccc4c(c3)OCO4)sc2c1	-8.01%
O=C(O)c1ccccc1-c1ccccc1C(=O)Nc1cccc2ccccc12	-6.33%
CN(C)S(=O)(=O)c1ccc(N2CCCC2)c(C(=O)NCc2ccccc2)c1	-3.61%
CCOC(=O)c1nnn(-c2nonc2-n2cccc2)c1CN1CCOCC1	-2.91%
O=C(NC(C(=O)NCCN1CCOCC1)C12CC3CC(CC(C3)C1)C2)C1CCCCC1 (stereo not drawn)	-4.77%
